In PubChem BioAssay (NCI) one finds growth inhibition data, which are given here for nine compounds.

Experiment [1] in a line: NCI Yeast Anticancer Drug Screen. Data for the rad50 strain (AID 155).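 Further: 0% = growth of vehicle-only cultures of the same strain.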 To be noted: S. cerevisiae rad50 strain growth inhibition, active compounds read high. The method in brief: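 A DNA repair-deficient yeast mutant serves as the test organism; compound-induced growth inhibition is calculated against vehicle-treated cells.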
Experiment [2] can be described thus: NCI Yeast Anticancer Drug Screen. Data for the mec2-1 strain (AID 157). To be noted: S. cerevisiae mec2-1 strain, active compounds read high. A digest of the protocol: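 Using mec2-1 yeast: add compound, measure growth, express inhibition versus vehicle-treated cultures.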
Experiment [3] in a line: NCI Yeast Anticancer Drug Screen. Data for the sgs1 mgt1 strain (AID 161).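 Further: 0% = growth of cultures given vehicle only.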 To be noted: S. cerevisiae sgs1 mgt1 strain, active compounds read high. The method in brief:
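This yeast growth screen uses a strain with defined DNA-repair lesions; compound-treated growth is compared with vehicle-treated growth.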

The nature of experiment [4]: NCI Yeast Anticancer Drug Screen. Data for the cln2 rad14 strain (AID 165).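 Further: 0% = growth equal to vehicle treated cultures.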 The settings on record: S. cerevisiae cln2 rad14 strain, active compounds read high. A digest of the protocol: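 Yeast strain cln2 rad14, bearing defects in cell cycle control and DNA repair, serves as the test system; values reflect growth inhibition compared with vehicle.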
Experiment [5] in a line: NCI Yeast Anticancer Drug Screen. Data for the bub3 strain (AID 167). To be noted: S. cerevisiae bub3 mutant strain, active compounds read high. A digest of the protocol:
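Inhibition values come from growth of compound-treated mutant yeast normalised to vehicle-treated controls.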

A short description of experiment [6]: NCI Yeast Anticancer Drug Screen. Data for the mlh1 rad18 strain (AID 175). The settings on record: S. cerevisiae mlh1 rad18 strain growth inhibition, active compounds read high. A digest of the protocol: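 Steps: expose repair-defective yeast to compound; measure growth; express inhibition against vehicle-treated controls.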
Setting [7] is: at 5.0 µM (retest, dose inferred, filed as 0.5).
[8] abbreviates: at 50.0 µM (retest, dose inferred, filed as 5.0).

The panel holds about 79,000 compounds, 15% with a hit somewhere; the sample as a whole holds those more often. Unmarked numbers belong to inactive results. Activity calls are given as the source filed them. No stated cut-off is given here; in the data, active means growth inhibition above about 70%; inactive means the rest.

Turning to `CCCn1c2ccccc2c2ccc3c(c21)C(=O)C=CC3=O`, the growth inhibition is 31% in experiment [1] (setting [7]); 69% in experiment [1] (setting [8]); 67.8% in experiment [1] (at 50.0 µM); 27% in experiment [2] (setting [7]); 80% (active) in experiment [2] (setting [8]); 61.9% in experiment [2] (at 50.0 µM). For the same compound, the growth inhibition is 37% in experiment [3] (setting [7]); 73% (active) in experiment [3] (setting [8]); 70.7% (active) in experiment [3] (at 50.0 µM); 18% in experiment [4] (setting [7]); 35% in experiment [4] (setting [8]); 56.3% in experiment [4] (at 50.0 µM). Also, the growth inhibition in experiment [5] (setting [7]) is 37%; in experiment [5] (setting [8]), 80% (active); in experiment [5] (at 50.0 µM), 65%; in experiment [6] (setting [7]), 42%; in experiment [6] (setting [8]), 77% (active); in experiment [6] (at 50.0 µM) it was 62.7%.
With `COc1cc2c(cc1OC)C(C)N(C)c1c-2c(OC(C)=O)cc2cc(OC)c(OC)cc12` (configuration not stated), the growth inhibition in experiment [1] (setting [7]) was 2%; in experiment [1] (setting [8]), 52%; in experiment [1] (at 50.0 µM), 82.5% (active); in experiment [2] (setting [7]), -4%; in experiment [2] (setting [8]), 64%; in experiment [2] (at 50.0 µM), 87.4% (active). Besides, the growth inhibition in experiment [3] (setting [7]) was -4%; in experiment [3] (setting [8]), 67%; in experiment [3] (at 50.0 µM), 64.2%; in experiment [4] (setting [7]), -8%; in experiment [4] (setting [8]), 49%; in experiment [4] (at 50.0 µM), 19.6%. The growth inhibition in experiment [5] (setting [7]) was -4%; in experiment [5] (setting [8]) it was 72% (active); in experiment [5] (at 50.0 µM), 42.2%; in experiment [6] (setting [7]), -3%; in experiment [6] (setting [8]), 54%; in experiment [6] (at 50.0 µM), 70.5% (active).
Consider `CC(=O)c1c2c(cc3c1CC1(Cc4cc5c(cc4C1)C(=O)CCC5)C3)CCCC2` (configuration not stated), for which the growth inhibition was 34% in experiment [1] (setting [7]); 32% in experiment [1] (setting [8]); -15.8% in experiment [1] (at 50.0 µM); 23% in experiment [2] (setting [7]); 25% in experiment [2] (setting [8]); -16% in experiment [2] (at 50.0 µM). Besides, the growth inhibition in experiment [3] (setting [7]) is 22%; in experiment [3] (setting [8]), 27%; in experiment [3] (at 50.0 µM), 8.95%; in experiment [4] (setting [7]), 22%; in experiment [4] (setting [8]) it was 30%; in experiment [4] (at 50.0 µM) it was 8.4%. In addition, the growth inhibition in experiment [5] (setting [7]) was 32%; in experiment [5] (setting [8]) it was 33%; in experiment [5] (at 50.0 µM) it was 6.25%; in experiment [6] (setting [7]), 28%; in experiment [6] (setting [8]), 29%; in experiment [6] (at 50.0 µM), 13.8%.
Take `Oc1ccccc1C1C=C(c2ccccc2)NC(N2CCCCC2)=C1c1nc2ccccc2[nH]1` (configuration not stated): the growth inhibition is -9% in experiment [1] (setting [7]); -11% in experiment [1] (setting [8]); 18.1% in experiment [1] (at 50.0 µM); -9% in experiment [2] (setting [7]); -13% in experiment [2] (setting [8]); -5.15% in experiment [2] (at 50.0 µM). The growth inhibition is -9% in experiment [3] (setting [7]); -10% in experiment [3] (setting [8]); 5.05% in experiment [3] (at 50.0 µM); -22% in experiment [4] (setting [7]); -14% in experiment [4] (setting [8]); 40% in experiment [4] (at 50.0 µM). Moreover, the growth inhibition in experiment [5] (setting [7]) was -13%; in experiment [5] (setting [8]) it was 6%; in experiment [5] (at 50.0 µM) it was 29.4%; in experiment [6] (setting [7]), 2%; in experiment [6] (setting [8]), -2%; in experiment [6] (at 50.0 µM), 9.4%.
For the compound `C[C@H](CCC1=NCCN1)[C@H]1CC[C@H]2[C@@H]3[C@H](O)C[C@@H]4C[C@H](O)CC[C@]4(C)[C@H]3CC[C@]12C`, the growth inhibition is -19% in experiment [1] (setting [7]); 99% (active) in experiment [1] (setting [8]); 91.5% (active) in experiment [1] (at 50.0 µM); -2% in experiment [2] (setting [7]); 100% (active) in experiment [2] (setting [8]); 93% (active) in experiment [2] (at 50.0 µM). The growth inhibition in experiment [3] (setting [7]) is 3%; in experiment [3] (setting [8]) it was 100% (active); in experiment [3] (at 50.0 µM) it was 91.7% (active); in experiment [4] (setting [7]), -6%; in experiment [4] (setting [8]) it was 99% (active); in experiment [4] (at 50.0 µM), 91% (active). In addition, the growth inhibition in experiment [5] (setting [7]) is 0%; in experiment [5] (setting [8]), 99% (active); in experiment [5] (at 50.0 µM) it was 91.6% (active); in experiment [6] (setting [7]) it was 4%; in experiment [6] (setting [8]), 99% (active); in experiment [6] (at 50.0 µM), 91% (active).
As for `CCOC(=O)C(NC(C)=O)[CH](c1ccccc1)[Sn]([Cl])([c]1ccccc1)[c]1ccccc1` (configuration not stated), the growth inhibition in experiment [1] (setting [7]) is -7%; in experiment [1] (setting [8]), -13%; in experiment [1] (at 50.0 µM), 59.4%; in experiment [2] (setting [7]) it was -1%; in experiment [2] (setting [8]) it was -12%; in experiment [2] (at 50.0 µM), 65.7%. The growth inhibition is -8% in experiment [3] (setting [7]); -5% in experiment [3] (setting [8]); 64.7% in experiment [3] (at 50.0 µM); -22% in experiment [4] (setting [7]); -2% in experiment [4] (setting [8]); 49.1% in experiment [4] (at 50.0 µM). For the same compound, the growth inhibition in experiment [5] (setting [7]) is -14%; in experiment [5] (setting [8]) it was 12%; in experiment [5] (at 50.0 µM) it was 37.4%; in experiment [6] (setting [7]), 1%; in experiment [6] (setting [8]), 1%; in experiment [6] (at 50.0 µM), 60.5%.
On to `CCC[CH2][Sn]([CH2]CCC)([NH]c1ncnc2[nH]cnc12)[NH]c1ncnc2[nH]cnc12`, for which the growth inhibition is 14% in experiment [1] (setting [7]); 96% (active) in experiment [1] (setting [8]); 87.8% (active) in experiment [1] (at 50.0 µM); 14% in experiment [2] (setting [7]); 98% (active) in experiment [2] (setting [8]); 91.7% (active) in experiment [2] (at 50.0 µM). For the same compound, the growth inhibition in experiment [3] (setting [7]) was 24%; in experiment [3] (setting [8]) it was 94% (active); in experiment [3] (at 50.0 µM), 85.5% (active); in experiment [4] (setting [7]), 30%; in experiment [4] (setting [8]), 89% (active); in experiment [4] (at 50.0 µM), 85.2% (active). In addition, the growth inhibition in experiment [5] (setting [7]) is 14%; in experiment [5] (setting [8]), 95% (active); in experiment [5] (at 50.0 µM), 87.6% (active); in experiment [6] (setting [7]) it was 20%; in experiment [6] (setting [8]), 98% (active); in experiment [6] (at 50.0 µM) it was 86.9% (active).
For `O=S(=O)(N=S(c1ccc(Cl)cc1)c1ccc(Cl)cc1)c1ccccc1`, the growth inhibition in experiment [1] (setting [7]) is 0%; in experiment [1] (setting [8]) it was 10%; in experiment [1] (at 50.0 µM), 49.2%; in experiment [2] (setting [7]), -8%; in experiment [2] (setting [8]), 5%; in experiment [2] (at 50.0 µM), -14.4%. The growth inhibition in experiment [3] (setting [7]) is -1%; in experiment [3] (setting [8]), 12%; in experiment [3] (at 50.0 µM), 4.5%; in experiment [4] (setting [7]) it was 9%; in experiment [4] (setting [8]) it was 28%; in experiment [4] (at 50.0 µM), -32.4%. Also, the growth inhibition is 5% in experiment [5] (setting [7]); 19% in experiment [5] (setting [8]); 27.2% in experiment [5] (at 50.0 µM); 0% in experiment [6] (setting [7]); 10% in experiment [6] (setting [8]); 12.8% in experiment [6] (at 50.0 µM).
As for `COC(=O)C(Sc1ccc(Cl)cc1)C1SC(=S)N(C)C1=O` (configuration not stated), the growth inhibition in experiment [1] (setting [7]) was 34%; in experiment [1] (setting [8]), 99% (active); in experiment [1] (at 50.0 µM), 62%; in experiment [2] (setting [7]) it was 19%; in experiment [2] (setting [8]) it was 99% (active); in experiment [2] (at 50.0 µM), 41.5%. Moreover, the growth inhibition is 21% in experiment [3] (setting [7]); 99% (active) in experiment [3] (setting [8]); 65.9% in experiment [3] (at 50.0 µM); 27% in experiment [4] (setting [7]); 99% (active) in experiment [4] (setting [8]); 37.2% in experiment [4] (at 50.0 µM). Further, the growth inhibition in experiment [5] (setting [7]) was 15%; in experiment [5] (setting [8]), 99% (active); in experiment [5] (at 50.0 µM), 84.8% (active); in experiment [6] (setting [7]), 38%; in experiment [6] (setting [8]) it was 98% (active); in experiment [6] (at 50.0 µM), 58%.
